PINK1 expr mod: A Quantitative High throughput Screen to Identify Chemical Modulators of PINK1 Expression. PINK1 immunofluorescence, high-content cytometry, 24 h. 410,000 compounds, 0.2% hits. AID 624263, 2012. Potency, µM (series often up to 76.6 µM), without a hit: at the highest dose activation (PINK1 increase), actives largely listed as activators; active = well fitted activation curve with a large enough effect; inconclusive = small, poorly fitted or top-dose-only effect; cell line not stated here; also: potency is read from the fitted curve at half-maximal effect; % of control where 0% means no effect; nearly all actives have a fitted effect of over 65% in size
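PINK1 protein level read as immunofluorescence by microplate cytometer in a fixed, stained stable cell line after 24 h exposure to five compound concentrations, with CCCP as control.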
MLL CXXC-DNA inh: qHTS Fluorescence Polarization Assay for Inhibitors of MLL CXXC domain - DNA interaction. MLL-CXXC / FITC-HOXA9 DNA fluorescence polarization. 290,000 compounds, 0.037% hits. AID 2662, 2010. Histone-lysine N-methyltransferase 2A (Homo sapiens), Q03164. Potency, µM (titrated, usually from 115 µM), without a hit: top-dose activity change, negative = inhibition, most hits filed as inhibitors; active = well fitted inhibition curve with a large enough effect in the polarisation, with a control signal flat, not every such curve was filed as active; inconclusive = small, poorly fitted or top-dose-only effect, or effect the other way, or a change in a side signal; inactive = no such curve, though single readings can be large or run the other way; the % refers to the polarisation; also: potency is read from the fitted curve at half-maximal effect
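Steps: dispense CXXC domain solution (7 uM) → pin compounds or unlabeled HOX-A9 DNA control → 5 min ambient → add FLSN-HOX-A9 solution (50 nM) → spin → 30 min ambient → fluorescence polarization. Tris pH 7.5/NaCl/DTT/BSA buffer.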
ClpP mod: qHTS Assay for Activators of ClpP | ATP-dependent Clp protease proteolytic subunit (Bacillus subtilis (strain 168)), P80244 | purified B. subtilis ClpP, FRET peptide cleavage, 20 min | Potency, µM (doses to about 57.5 µM), for inactives: at the highest dose activity change, negative = active | 340,000 compounds, 1.9% hits; active = well fitted falling curve with a large enough effect; inconclusive = small, poorly fitted or top-dose-only effect; inactive = no such curve, though single readings can be large or run the other way; also: potency is read from the fitted curve at half-maximal effect; the source files actives as falling curves though it sought activators and does not explain the sign; nearly all actives have a fitted effect of over 65% in size
Target sequence (P80244 whole entry, looked up): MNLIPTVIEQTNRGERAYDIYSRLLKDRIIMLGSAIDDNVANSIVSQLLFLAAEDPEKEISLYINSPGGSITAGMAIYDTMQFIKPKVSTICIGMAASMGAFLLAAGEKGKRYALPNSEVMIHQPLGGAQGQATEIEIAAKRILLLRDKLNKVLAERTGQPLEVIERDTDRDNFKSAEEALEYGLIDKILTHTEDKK
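Purified B. subtilis ClpP, 10 microg/mL final in Tris/HCl pH8 with KCl, BSA, glycerol and Tween-20, cleaved an Abz/nitrotyrosine-quenched decapeptide. Fluorescence (ex 320, em 430) was read at 0 and 20 min at room temperature. Delta was normalized to 5.8 microM ADEP and DMSO/no-enzyme controls.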
Epigenetic derep: Quantitative High-Throughput Screen for Regulators of Epigenetic Control; murine LDR cells, GFP reporter derepression, 30 h; Potency, µM (titrated, usually from 53.9 µM), inactives show at the top dose GFP activation, most hits filed as activators; 280,000 compounds, 0.2% hits; AID 1865, 2009; active = well fitted activation curve with a large enough effect; inconclusive = small, poorly fitted or top-dose-only effect; also: potency is read from the fitted curve at half-maximal effect; % of control where 0% means no effect; nearly all actives have a fitted effect of over 60% in size
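Murine LDR cells bearing a silenced CMV-driven GFP reporter were exposed to compound for 30 h at 37 C. After PBS washes, GFP-positive cells (20-120 um objects) counted by laser-scanning microplate cytometry.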
Menin MLL FP TR: qHTS Assay for Inhibitors Targeting the Menin-MLL Interaction in MLL Related Leukemias: Competition With Texas Red Labeled MLL-derived Mutant Peptide; Menin + Texas Red MLL mutant peptide, fluorescence polarization; O00255; 270,000 compounds, 0.23% hits; Potency, µM (top dose mostly 61.6 µM), inactives show top-dose FP activity change, negative = inhibition, most hits filed as inhibitors; AID 1768, 2009; active = well fitted inhibition curve with a large enough effect in the polarisation, with a control signal flat, not every such curve was filed as active; inconclusive = small, poorly fitted or top-dose-only effect, or effect the other way, or a change in a side signal; inactive = no such curve, though single readings can be large or run the other way; the % refers to the polarisation; also: potency is read from the fitted curve at half-maximal effect; % of control where 0% means no effect
Menin MLL FP FL: qHTS Assay for Inhibitors Targeting the Menin-MLL Interaction in MLL Related Leukemias: Competition With Fluorescein Labeled MLL-derived Peptide; Fluorescence polarization, fluorescein-MLL peptide displacement from menin; FP activity change, % at 61.4 µM; 290,000 tested, under 10 active; AID 1766, 2009; active = well fitted curve in the direction sought with a large enough effect in the polarisation, not every such curve was filed as active; inconclusive = small, poorly fitted or top-dose-only effect, or effect the other way, or a change in a side signal; inactive = no such curve, though single readings can be large or run the other way; the % refers to the polarisation; also: % of control where 0% means no effect
The depositor's hits bear a star; ? = inconclusive; . = no result shown; [ ] = remark or other dose. Hits are enriched below; roughly 1.9% of the tested compounds scored in any of these assays.

SMILES	PINK1 expr mod	MLL CXXC-DNA inh	ClpP mod	Epigenetic derep	Menin MLL FP TR	Menin MLL FP FL
N#Cc1nc(-c2ccc(COc3ccc(Cl)cc3)o2)oc1N1CCCCC1	0%	.	28µM*	2%	.	.
COc1ccc2nc3oc(C(=O)N4CCCCC4)cc3cc2c1	1%	3%	28µM*	-1%	-14%	1
CN(C)c1c(Cl)cc(/C=C2\C=Cc3ccccc32)cc1Cl	0%	.	0%	.	.	.
CC1CN(C(=O)c2cc3c(=O)n4ccccc4nc3s2)CC(C)O1 (stereo unspecified)	1%[38.3 µM]	7%	18µM*	0%	-16%	-2
CCOC(=O)C1=C(CN2CCN(c3ccccc3OC)CC2)NC(=O)NC1c1ccccc1 (stereo unspecified)	0%	.	2%	-1%	.	.
CCCNC(=O)c1cnc2sc(N3CCCCC3)nn2c1=O	5%	.	4%	2%	.	.
Nc1cccc2cccnc12	0%	.	-2%	.	.	.
CCN1CCCC1CNC(=O)c1cnn(-c2nccc(-c3cc(OC)ccc3OC)n2)c1C (stereo unspecified)	-1%	.	.	.	.	.
O=C(CSc1c2c(nc3cc(Cl)ccc13)CCCC2)NCCCN1CCOCC1	2%	12%	0%	-2%	-1%	0
Cc1ccc(-c2nc3cc(Cl)ccc3o2)cc1	1%	-5%	35µM*	-8%	.	-6
CCCn1c(=O)c(Cc2ccccc2)c(O)c2ccccc21	-1%	-5%	28µM*	-2%	-11%	2
COC(=O)c1ccccc1NC(=O)c1cn(-c2ccc(C)c(C)c2)c(=O)c2ccccc12	0%	4%	?	-2%	-5%	4
COc1ccccc1CC(=O)Nc1ccc(Cl)cc1C(=O)O	1%	-7%	.	-7%	22%	0
COc1ccc(C(=O)NN/C(C)=C/C(=O)C(F)(F)C(F)(F)C(F)(F)F)cc1	-1%	9%	3.2µM*	0%	5%	-1
O=[N+]([O-])c1cc(C(F)(F)F)ccc1NCCc1c[nH]c2ccc(O)cc12	11µM*	7%	-3%	-1%	?	0
Cc1cc(N2CCN(c3ccccc3Cl)CC2)n2cc(-c3ccccc3)nc2n1	18%	16%	14µM*	1%	12%	4
COc1ccc2cc(CN(CC3CCCO3)S(=O)(=O)c3ccc(C(C)=O)cc3)c(=O)[nH]c2c1 (stereo unspecified)	.	-7%	-14%	1%	0%	-1
O=C(COc1ccc2c(c1)C(=O)CC1(CCCCC1)O2)NCc1ccccn1	?	-1%	25µM*	1%	15%	3
CC(C)NC(=O)N1CC[C@@]2(CCCN(S(=O)(=O)c3ccccc3)C2)C1	0%	.	.	.	17%	0
Cc1cccn2c(=O)c3cc(C(=O)NCCC4=CCCCC4)n(C)c3nc12	6%	13%	?	.	.	.
O=C(NCCO)c1ccccc1O	0%	3%	32µM*	5%	-10%	0
Cc1ccc(S(=O)(=O)N(C)c2ccc(OCC(=O)OCc3cccc(Br)c3)cc2)cc1	1%	.	-1%	.	.	.
CCc1nc(N2CCN(C(=O)c3ccccc3)CC2)c(C#N)c2c1COC(C)(C)C2	-1%	-2%	25µM*	?	?	2
CC(C)(C)CC(C)(C)N=C1Nc2ccc(Cl)cc2N[C@]12C[C@H]1CCCC(=O)N3CC[C@@H](C2)[C@@H]13	.	.	-2%	.	.	.
Cc1cc(C(=O)NCc2nnc3n2CCN(Cc2ccc(F)cc2F)CC3)c(C)o1	0%	.	.	.	.	.
SMILES	PINK1 expr mod	MLL CXXC-DNA inh	ClpP mod	Epigenetic derep	Menin MLL FP TR	Menin MLL FP FL
Nc1c(-c2ccccc2)n[nH]c1-c1ccccc1	-5%[38.3 µM]	2%	28µM*	1%	19%	2
Cc1coc(NC(=O)CSc2nc(-c3ccncc3)cc(C(F)(F)F)c2C#N)n1	?	1%	14%	13µM*	22%	5
O=C(NCc1ccccc1)c1ccc(NC(=O)N2CCSc3ncccc32)cc1	2%	.	32µM*	3%	.	.
CN1C(=O)c2cccc(NCCCN3C(=O)c4ccccc4C3=O)c2C1=O	7.1µM*	?	-2%	?	9%	?
O=C(N=C1SC2CS(=O)(=O)CC2N1c1c(Cl)cccc1Cl)C1CC1 (stereo unspecified)	0%	-2%	-1%	.	3%	1
O=C(CNC(=O)c1ccc(OC(F)F)cc1)Nc1cccc(S(=O)(=O)N2CCCC2)c1	3%	.	2%	.	.	.
CCOC(=O)c1cc(CC)sc1NC(=O)c1cc(OCC)c(OCC)c(OCC)c1	23%[38.3 µM]	1%	-20%	1%	-10%	0
Cc1c2c(c(O)c3c(O)cccc13)C(=O)O[C@H]2C1C(N(C)C)C(O)=C(C(N)=O)C(=O)[C@H]1O (stereo partly specified)	.	.	.	.	?	0
N#Cc1nc(-c2ccc(COc3ccccc3)o2)oc1N1CCCCC1	0%	.	32µM*	5%	.	.
CCc1ccc(NC(=O)c2ccc3c(c2)c(C)c(C)n3Cc2ccccc2)cc1	4%	.	22µM*	0%	.	.
COc1cc(C2=NOC(C(=O)NCc3ccc(F)cc3)C2)cc(OC)c1OC (stereo unspecified)	6%[38.3 µM]	3%	-5%	0%	-16%	4
COc1ccc(O)c(C(=O)c2cnn(C(=O)c3cccc(N(C)C)c3)c2)c1	5%	.	22µM*	.	.	.
COc1cc2[nH]c(=O)n(Cc3ccc(C(=O)NCC4CCCO4)cc3)c(=O)c2cc1OC (stereo unspecified)	5%	4%	25µM*	0%	-3%	-2
CCCn1c(/C=C/c2ccco2)nc2ccccc21	1%	-4%	-27%	0%	-24%	?
Cc1ccc(NC(=S)Nc2ccc(OC(F)F)c(Cl)c2)cc1F	16µM*	?	0%	1%	?	5
Nc1ccc(/C=C/c2nccc3ccccc23)cc1	1%	.	1%	.	.	.
CCOc1cc2[nH]c(=O)n(CCCCC(=O)N3CCN(c4ccc(OC)cc4)CC3)c(=O)c2cc1OCC	1%	.	-3%	-1%	.	.
CC(NC(=O)OCc1ccccc1)C(=O)Oc1cc2oc(=O)cc(-c3ccccc3)c2cc1Cl (stereo unspecified)	2%	4%	25µM*	-1%	8%	6
O=[N+]([O-])c1ccc(O)c2ncccc12	0%	6%	-1%	6.3µM*	-5%	2
O=C(NC1CCCCC1)C(c1ccccc1F)n1c(=O)c(-c2cc3ccccc3[nH]2)nc2ccccc21 (stereo unspecified)	.	.	4%	.	.	.

Screens deposited in PubChem BioAssay by National Center for Advancing Translational Sciences (NCATS).
